Test systems include NCI-H23 lung; NCI-H226 lung; NCI-H322M lung; HOP-62 NSCLC; NCI-H460 lung; HOP-92 NSCLC; NCI-H522 lung; A549/ATCC NSCLC; 786-0 renal; COLO 205 colon.
Holding throughout (experiment): NCI-60 one-dose screen, 48 h (100 = growth as untreated, 0 = no growth, -100 = all killed)
Holding throughout (settings): 10 µM unless noted

Each structure is given as a SMILES string. This is part of a sample that, as a whole, favours compounds with a hit. Of some 83,000 tested, about 20% had one in any assay.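 How to read the values: 0–100, growth inhibition (40 = 60% inhibited); 0, no net growth; -100 to 0, cell death (-40 = 40% of starting cells died; -100 = all dead).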 Unmarked numbers belong to inactive results. Active and inactive are the calls of the source. Rule for the calls: active = growth percent below 10; inactive = the rest.

Take `CC(=O)C[n+]1cccc2c3ccccc3ccc21`: the growth in the experiment on NCI-H23 lung was 85.4%; with NCI-H226 lung, 97%; with NCI-H322M lung, 89.7%; in the experiment on HOP-62 NSCLC, 109%; with NCI-H460 lung, 82.4%; in the experiment with HOP-92 NSCLC, 85.2%. For the same molecule, the growth is 82.7% in the experiment with NCI-H522 lung, 56.9% with A549/ATCC NSCLC, 94.8% in the experiment with 786-0 renal and 70.5% with COLO 205 colon.
For the molecule `CCOc1ccccc1[C@H]1C(C(=O)c2ccc(Cl)cc2)C2(N[C@@H]1c1ccccc1)C(=O)Nc1ccc(Br)cc12` (stereo not given in full), the growth in the experiment on NCI-H23 lung is -39.1% (active); in the experiment with NCI-H226 lung, -68.4% (active); in the experiment with NCI-H322M lung, 15.8%; in the experiment on HOP-62 NSCLC it was 7.94% (active); with NCI-H460 lung, 2.95% (active); with HOP-92 NSCLC it was -46.9% (active). The growth in the experiment on NCI-H522 lung is -4.42% (active); in the experiment on A549/ATCC NSCLC, 41%; with 786-0 renal, -76.5% (active); in the experiment on COLO 205 colon it was -82.3% (active).
`COc1c(B(O)O)cc(F)cc1-c1nc2ccc3[nH]ncc3c2c2c1COCC2`: the growth was 78.3% in the experiment on NCI-H23 lung; 50.8% in the experiment with NCI-H226 lung; 78.4% in the experiment with NCI-H322M lung; 49.5% in the experiment on HOP-62 NSCLC; 64.9% in the experiment on NCI-H460 lung; 18.1% with HOP-92 NSCLC. For the same molecule, the growth with NCI-H522 lung is 14.5%; with A549/ATCC NSCLC it was 92.5%; with 786-0 renal it was 46.1%; in the experiment with COLO 205 colon it was 38.1%.
As to `COc1ccc(C(=O)/C=C/c2ccc3c(c2)OCCO3)cc1S(N)(=O)=O`, the growth is 73% with NCI-H23 lung; 116% in the experiment on NCI-H226 lung; 84.6% in the experiment with NCI-H322M lung; 29.7% in the experiment with HOP-62 NSCLC; 68.3% in the experiment on NCI-H460 lung; 94.5% in the experiment with HOP-92 NSCLC. In addition, the growth was 43.8% with NCI-H522 lung, 47.6% in the experiment with A549/ATCC NSCLC, 76.5% in the experiment on 786-0 renal and 91.9% in the experiment with COLO 205 colon.
Turning to `COC(=O)c1cc(C(=O)C(C)(C)C)n2c3ccccc3c3ccccc3c12`, the growth is 92.4% with NCI-H23 lung; 100% in the experiment with NCI-H226 lung; 102% in the experiment with NCI-H322M lung; 132% with HOP-62 NSCLC; 106% in the experiment with NCI-H460 lung; 63.2% with HOP-92 NSCLC. The growth with NCI-H522 lung was 103%; in the experiment with A549/ATCC NSCLC, 115%; with 786-0 renal, 93%; in the experiment on COLO 205 colon it was 112%.
Consider `Cc1oc(-c2ccccc2)nc1CN[C@@H]1C[C@@H]2C[C@H]([C@H]1C)C2(C)C`, for which the growth is -30% (active) in the experiment on NCI-H23 lung; -29.8% (active) in the experiment with NCI-H226 lung; 57.9% in the experiment on NCI-H322M lung; 75% in the experiment with HOP-62 NSCLC; 4.28% (active) with NCI-H460 lung; -11.4% (active) in the experiment with HOP-92 NSCLC. Moreover, the growth is 30.8% in the experiment with NCI-H522 lung, 50.9% in the experiment on A549/ATCC NSCLC, 21.8% in the experiment on 786-0 renal and -69.3% (active) in the experiment on COLO 205 colon.
Take `Cc1cccc(-c2ccccc2Oc2ccc3nnc(Cl)n3n2)c1`: the growth was 96.8% with NCI-H23 lung; 103% with NCI-H226 lung; 99.9% in the experiment with NCI-H322M lung; 114% in the experiment with HOP-62 NSCLC; 109% in the experiment with NCI-H460 lung; 130% in the experiment with HOP-92 NSCLC. The growth with NCI-H522 lung is 102%; in the experiment on A549/ATCC NSCLC, 98.7%; in the experiment on 786-0 renal it was 98.8%; in the experiment with COLO 205 colon, 127%.
`COc1c(B(O)O)cccc1-c1nc2ccc3cn[nH]c3c2c2c1CCCC2`: the growth in the experiment on NCI-H23 lung is 72.8%; with NCI-H226 lung it was 49.5%; in the experiment on NCI-H322M lung, 67.7%; in the experiment on HOP-62 NSCLC, 68.7%; in the experiment on NCI-H460 lung, 56.8%; in the experiment on HOP-92 NSCLC it was 27.2%. The growth with NCI-H522 lung is 62.6%; in the experiment with A549/ATCC NSCLC, 41.9%; with 786-0 renal it was 31.8%; in the experiment with COLO 205 colon, 71.7%.
Take `O=C(CSc1nnc(-c2ccc(-c3nc4ccc(Cl)cc4[nH]3)cc2)o1)Nc1ccc(Cl)cc1`: the growth in the experiment on NCI-H23 lung is -11.9% (active); with NCI-H226 lung it was -38.2% (active); with NCI-H322M lung it was 32.9%; with HOP-62 NSCLC, -13.6% (active); with NCI-H460 lung, -75.8% (active); in the experiment on HOP-92 NSCLC it was 14.7%. In addition, the growth in the experiment on NCI-H522 lung is -1.21% (active); in the experiment with A549/ATCC NSCLC it was -36.2% (active); in the experiment with 786-0 renal it was -39.5% (active); in the experiment with COLO 205 colon, 45.3%.
`COc1cc(/C=N/NC(=O)c2ccc(OCc3nc4ccc(Cl)cc4[nH]3)cc2)cc(OC)c1OC`: the growth in the experiment on NCI-H23 lung is 34.7%; in the experiment with NCI-H226 lung it was 35.5%; with NCI-H322M lung, 55.1%; in the experiment on HOP-62 NSCLC it was 64.2%; with NCI-H460 lung, 44.7%; in the experiment on HOP-92 NSCLC, 118%. In addition, the growth was 26.2% in the experiment with NCI-H522 lung, 59.2% in the experiment with A549/ATCC NSCLC, 29.3% in the experiment with 786-0 renal and 29.3% in the experiment with COLO 205 colon.
In the case of `O=C(CSc1nnc(-c2ccc(-c3nc4ccccc4[nH]3)cc2)o1)Nc1ccc(Cl)cc1`, the growth with NCI-H23 lung is -6.9% (active); in the experiment on NCI-H226 lung, 40.3%; with NCI-H322M lung, 61.5%; in the experiment on HOP-62 NSCLC it was 0.484% (active); in the experiment with NCI-H460 lung, -65.4% (active); in the experiment on HOP-92 NSCLC, -5.87% (active). Besides, the growth with NCI-H522 lung is 0.5% (active); in the experiment with A549/ATCC NSCLC, 1.88% (active); in the experiment on 786-0 renal, -37.8% (active); with COLO 205 colon, 61.7%.
For the molecule `COc1ccc2[nH]c(=O)c(CSc3ccccc3Nc3nccc(-c4ccc(Cl)cc4)n3)cc2c1`, the growth in the experiment on NCI-H23 lung was 43.2%; with NCI-H226 lung, 45.7%; in the experiment on NCI-H322M lung it was 69.5%; with HOP-62 NSCLC, 69.2%; in the experiment on NCI-H460 lung it was 33.3%; in the experiment with HOP-92 NSCLC it was 36.6%. The growth in the experiment on NCI-H522 lung was 4.52% (active); with A549/ATCC NSCLC it was 52.5%; with 786-0 renal it was 43.4%; in the experiment on COLO 205 colon, 61.8%.

The values above are taken from PubChem BioAssay (NCI).
